Experimental findings from PubChem BioAssay AID2540 (Sanford-Burnham Center for Chemical Genomics, 2010) are described below.

Among all 330,000 compounds or so, about 4,100 (1.2%) were called active. The entries come from a sample that favours actives as a whole. Values without a mark were called inactive. No stated cut-off is given here; in the data, active means inhibition above about 50%; inactive means the rest.

This test deals with Sentrin-specific protease 8 (Homo sapiens) (UniProt Q96LD8). Kind of test: SENP8 protease inhibitors, primary screen, biochemical, luminescence (AID 2540). Conditions: purified SENP8, Z-RLRGG-aminoluciferin cleavage, at 10 µM, hits give high values.
Chain of Sentrin-specific protease 8 (Homo sapiens) (Q96LD8 whole entry, looked up): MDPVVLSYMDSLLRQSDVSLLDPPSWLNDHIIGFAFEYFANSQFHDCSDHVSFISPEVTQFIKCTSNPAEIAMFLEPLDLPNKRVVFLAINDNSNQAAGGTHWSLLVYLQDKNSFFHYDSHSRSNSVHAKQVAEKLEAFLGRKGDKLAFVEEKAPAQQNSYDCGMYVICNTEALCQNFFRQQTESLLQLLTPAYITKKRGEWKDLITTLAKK
Turning to `O=C1CCC(C(=O)N2CCN(c3ccccc3Cl)CC2)CN1CC1CCCCC1` (configuration not stated), the inhibition was -2.96%.

Regarding `CCCCOc1ccc(-c2ncc(C(=O)OCC)c(N)n2)cc1`, the inhibition is -12.4%. For `Cn1c(-c2ccco2)nc2cc3ccccc3cc21`, the inhibition was 94.4% (active). Next, `COc1ccc([N+](=O)[O-])cc1-c1nc2ccccc2nc1-c1ccccc1`: 12.3%; `CCOc1ccccc1OCCCNCc1ccccc1`: -6.65%.

Turning to `O=C(Nc1ccccc1C(F)(F)F)N1CCCC1c1cccnc1` (configuration not stated), the inhibition is 1.35%.

Consider `O=C(CN(c1ccccc1)S(=O)(=O)c1ccc(Cl)cc1)Nc1ccccc1C(=O)N1CCCC1`, for which the inhibition is 2.45%. Next, `CC(C)CCNC(=O)c1ccc2c(Cl)c3c(nc2c1)CCC3`: 81.1% (active); `O=C(Nc1ccccc1)OCc1cn(-c2ccc(Cl)cc2)nn1`: -2.31%; `CCNC(=S)N1CCN(CCN=CC2=C(O)CC(C)(C)CC2=O)CC1`: -4.68%. As for `CCCn1c(CCNc2nc(-c3ccc(OC)cc3)cs2)nc2ccccc21`, the figure is 1.24%; as for `Cc1ccsc1C(=O)N/N=C/c1ccc([N+](=O)[O-])cc1`, 73.3% (active). `O=C(Nc1ccccc1)c1ccc2c(c1)OCCCO2`: the inhibition was 75.9% (active). For `CCCCC(CC)C(=O)Nc1ccc(Cl)cn1` (configuration not stated), the inhibition was 7.93%. As for `CCOc1ccc(C(=O)Nc2cccc(-c3ccc4nncn4n3)c2)cc1`, the figure is -9.4%.

In the case of `O=C(Cc1ccccc1)NNS(=O)(=O)c1ccc([N+](=O)[O-])cc1`, the inhibition was -1.17%. For the compound `O=c1c(-c2ccccc2)cnc2n1CCS2`, the inhibition is 6.64%. Next, `O=C1C2CCCN2C(=O)N1CCCCN1CCN(c2cccc(C(F)(F)F)c2)CC1` (configuration not stated): 11.4%; `Cc1ccc2nc(N3CCN(C(=O)c4ccco4)CC3)sc2c1`: -13.8%. As for `Cc1ccc2cc(/C=N/Nc3ccc(C(=O)O)cc3)c(Cl)nc2c1`, the figure is -3.31%; as for `O=c1c(-c2ccccc2)coc2cc(O)ccc12`, 55% (active); as for `CC(OC(=O)c1cc2ccccc2[nH]1)C(=O)N(C)c1ccccc1` (configuration not stated), -8.47%. Next, `CC(C)[C@H](NC(=O)N1CCn2c1nc1ccccc12)C(=O)NC1CC1`: -8.07%.

Take `O=C(c1ccc(F)cc1)n1cc(C(=S)N2CCOCC2)c2ccccc21`: the inhibition is -5.7%. As for `O=C(CNS(=O)(=O)c1ccc(Br)s1)NCc1ccc2c(c1)OCO2`, the figure is -11.1%. `CSc1nnc2ccc(-c3ccc(C)cc3)nn12`: the inhibition was -14.2%. Next, `C=CCN(c1ccc(C(=O)Nc2cc(C)cc(C)c2)cc1)S(C)(=O)=O`: 3.93%. Next, `CCOC(=O)c1sc(NC(=O)c2ccncc2)nc1C`: 88.2% (active); `COc1ccc(C(=O)Nc2cccc(S(C)(=O)=O)c2)cc1`: -4.36%; `COc1ccc(C2OCC3(CO2)SC(=O)NC3=O)cc1OC` (configuration not stated): -5.03%. Next, `Cc1cccc(C)c1Nc1nnc(SCC(=O)Nc2sccc2C#N)s1`: 9.07%.

Take `COC(=O)c1cccc(N(CC(=O)NCC2CCCO2)C(=O)CCC(=O)Nc2cc(C)on2)c1` (configuration not stated): the inhibition is -7.21%. In the case of `CN(CCOc1ccccc1)Cc1nc2cc(Cl)ccc2c(=O)[nH]1`, the inhibition is 0.32%.

For `CCOC(=O)c1cnc(COc2ccccc2Cl)[nH]c1=O`, the inhibition was -10.8%.

Consider `CN1CCN(C2Cc3ccc(Cl)cc3Sc3ccc(F)cc32)CC1` (configuration not stated), for which the inhibition is -10.9%. Next, `CCn1c2ccccc2c2cc(NC(=O)Nc3ccc([N+](=O)[O-])cc3C)ccc21`: -10.4%; `Cc1ccc(-n2c(-c3ccc(Cl)cc3)n[nH]c2=S)cc1`: -0.548%.

On to `CC(C)c1ccc(C(=O)OC2CCOC2=O)cc1` (configuration not stated), for which the inhibition was 2.09%. Next, `O=C(c1ccncc1)c1ccc([N+](=O)[O-])cc1`: -5.02%; `Cc1[nH]n(C(N)=S)c(=O)c1N=Nc1ccc(Cl)cc1Cl`: 95.6% (active); `CC(=NCc1ccco1)c1c(C(F)(F)F)[nH]n(-c2nc3ccccc3s2)c1=O`: 94.7% (active). Consider `COc1ccc2[nH]c(C(=O)Nc3ccccc3Cl)cc2c1`, for which the inhibition was -24.6%.

`Cc1c(CCO)c(=O)[nH]n1C(=O)c1c(F)cccc1F`: the inhibition is 13.4%.

Turning to `COc1ccc(/C=N/NC(=O)c2cc(-c3cccc(C)c3)nc3ccccc23)cc1O`, the inhibition was 10.3%.

In the case of `Oc1ccccc1-c1cc(-c2ccc(Cl)cc2)n[nH]1`, the inhibition is 89.8% (active). As for `O=C(CSC(=S)N1CCOCC1)c1ccccc1`, the figure is 59.3% (active); as for `CCOc1nnc(C)c2c(C)n(-c3cccc(Cl)c3)nc12`, 8.66%; as for `Cc1ccc(NC(=O)CC2C(=O)N(Cc3ccccc3)C(=S)N2NC(=O)c2cccc(F)c2)c(C)c1` (configuration not stated), -4.05%.

As for `O=C1N/C(=C/c2cccs2)C(=O)N1Cc1ccc(F)cc1`, the inhibition is -10%. Consider `COc1ccc(C2=Nc3cc(C)ccc3OC2)cc1`, for which the inhibition was 67.5% (active). As for `Cc1ccc(C)c(NC(=O)CN(C)C(=O)c2ccc3ncsc3c2)c1`, the figure is -13.6%; as for `O=S1(=O)CC/C(=N\Nc2ccc(F)cc2)c2ccsc21`, -11.5%. Consider `O=C(Nc1cc2c3c(c1)CC(=O)N3CCC2)c1ccccc1F`, for which the inhibition was 3.3%.

In the case of `COc1ccc(Br)cc1CN(C)CC(=O)Nc1cc([N+](=O)[O-])ccc1OC`, the inhibition was -6.64%. As for `Cc1ccccc1-n1nnc2c(=O)oc3ccccc3c21`, the figure is -6.33%; as for `N#C/C=C1\Sc2ccccc2C(=O)N1CC(=O)N1CCN(S(=O)(=O)c2ccccc2)CC1`, -2.48%. Next, `C=CCn1c(C)cc(C2=NNC(=NCC)SC2)c1C`: 91.5% (active); `C/C(=N\OCC(=O)Nc1ccc(Br)cc1)c1cccs1`: -8.52%; `COc1ccc(C(=O)OCC(=O)c2ccc(Cl)s2)c(OC)c1OC`: -5.24%. As for `CCOc1ccc(NC(=S)N2CCC(NC(=O)c3ccccc3)CC2)cc1`, the figure is -6%; as for `O=c1c2cc(-c3ccccc3)sc2nc2n1N=C(c1cccs1)CS2`, 57.5% (active). For the compound `COc1ccccc1OCC(=O)O/N=C(\N)c1ccccn1`, the inhibition is -6.27%. As for `O=C(OC1CCOC1=O)c1ccc(-c2nc3ccccc3s2)s1` (configuration not stated), the inhibition is 93.9% (active).

As to `CCOc1ccc(C(O)Cc2nc3ccccc3n2C)cc1` (configuration not stated), the inhibition is 1.07%. Next, `CC(=O)N1CCN(C(=O)c2cccc(S(=O)(=O)Nc3ccc(C)cc3)c2)CC1`: -6.08%; `CCOC(=O)N1CCN(c2c(NCCN3CCN(c4ccccc4F)CC3)c(=O)c2=O)CC1`: -9.98%; `Cn1cccc1Cc1nnc(SCC(=O)NCc2ccc3c(c2)OCO3)n1CCc1ccccc1`: 2.69%. `O=C(/C=C/c1ccc2c(c1)OCCO2)c1ccc(O)cc1`: the inhibition is 76.9% (active). As for `O=C(COC(=O)c1c2c(nc3ccccc13)CCCC2)c1ccc(Br)s1`, the figure is -1.41%; as for `O=C(Oc1ccc(-c2nc(-c3ccccn3)no2)cc1)c1ccccc1`, 97.3% (active); as for `COc1cc(NC(=S)NCCSc2ccc(C)cc2)cc(OC)c1`, -1.13%. As for `O=C(Nc1ccc(O)cc1)c1ccc(NC(=O)c2ccco2)cc1`, the figure is -13.6%; as for `CCOc1ccccc1N1C(=O)CC(Sc2nccc(C)n2)C1=O` (configuration not stated), 1.56%; as for `CC(=O)N1CCC(C(=O)OCc2ccc(Cl)cc2)(c2ccccc2)CC1`, -16%.

Regarding `COC(=O)[C@@H](NC(=O)NCc1cccc(OC)c1)C(C)C`, the inhibition was 0.612%. As for `CN(Cc1c(F)cccc1Cl)C(=O)CNC(=O)c1ccc2c(c1)OCO2`, the figure is -2.64%; as for `Cc1cc(Nc2ccc(Br)cc2)nc2ccccc12`, -6.96%. Next, `CS(=O)(=O)Nc1cccc(-c2cn3ccccc3n2)c1`: -1.75%. Next, `Cc1nc(NC(=O)c2ccc3c(c2)OCCO3)ccc1Br`: 74.8% (active); `Cc1cccc(NS(=O)(=O)c2ccc(C)c(C(N)=O)c2)c1`: 0.196%. For the compound `Clc1ccccc1SCc1nc2ccccc2[nH]1`, the inhibition was 14.7%. Next, `COc1ccc(C(=O)Nc2ccc3c(c2)OCO3)cc1OC`: 77.5% (active). Next, `O=C(Cn1c(=S)nc2ccccn21)N1CCc2ccccc2C1`: 0.682%; `O=C(NCCc1cccc(F)c1)C1CCCN(c2nc3ccccc3s2)C1` (configuration not stated): 12.2%. Consider `CC(=O)N1CC(C)c2scc(C)[n+]2-c2ccccc21` (configuration not stated), for which the inhibition is 0.506%. As for `Cn1cccc1C(=O)OCC(=O)c1ccc(Br)s1`, the figure is 75.8% (active); as for `CCCOC(=O)c1c(NC(=O)c2cnn3c2NC(c2ccccc2)CC3C(F)(F)F)sc2c1CCCC2` (configuration not stated), -1.5%; as for `CCN1C(=O)C(C(=O)NC(C)c2ccccc2)C2CC1(C)Oc1ccccc12` (configuration not stated), 7.17%. As for `COc1cc(/C=C/C(=O)O)cc(S(=O)(=O)Nc2ccccc2C(=O)NCCc2ccccc2)c1OC`, the figure is 0.693%; as for `CN(C)c1ccc(/C=C/C(=O)c2ccc(O)cc2)cc1[N+](=O)[O-]`, -28.3%.

As to `COc1cc(C(=O)NCC2(c3ccccc3)CCCC2)ccc1OC(C)C`, the inhibition was 1.28%. As for `Cc1ccc(NC(=O)CSc2nnc(CNC(=O)c3ccccc3F)o2)cc1`, the inhibition is 0.136%. Next, `CC(C)n1c(COc2ccccc2)nc2ccccc21`: -6.45%; `COc1ccccc1CCNS(=O)(=O)c1cc2c3c(c1)C(C)C(=O)N3CCC2` (configuration not stated): -8.53%. Turning to `CC(NC(=O)c1cc2cc(Cl)ccc2oc1=N)c1ccccc1` (configuration not stated), the inhibition is -6.62%. On to `CC(=O)Nc1ccc(/C=C/C(=O)c2ccccc2)cc1`, for which the inhibition was -16.7%. Next, `Cc1ccc(-c2cn(S(=O)(=O)c3cccc([N+](=O)[O-])c3)nc2N)cc1`: -7.7%.
